# Results: PubChem BioAssay (EPA / NIEHS)
# Inconclusive results are not listed. Active and inactive are the calls of the source. How the source made its calls: active means hit-call score of the fitted dose curve at least 0.9, where 1 is the maximum; inconclusive means response in the unintended direction; inactive means score below 0.9.
# Target: Hepatocyte nuclear factor 4-alpha (Homo sapiens) (UniProt P41235)
# Test: ATG_HNF4a_TRANS: Attagene TRANS-FACTORIAL HepG2 Assay for human Hepatocyte Nuclear Factor 4 alpha (HNF4a) (AID 2282982)
# Details: HepG2 HNF4a transactivation reporter, mRNA readout
# Method: ATG_TRANS is a cell-based, multiplexed-readout assay that uses HepG2, a human liver cell line, with measurements taken at 24 hours after chemical dosing in a 24-well plate.ATG_HNF4a_TRANS is one of 30 assay component(s) measured or calculated from the ATG_TRANS assay. It is designed to make measurements of mRNA induction, a form of inducible reporter, as detected with fluorescence intensity signals by Reverse transcription polymerase chain reaction (RT-PCR) and Capillary electrophoresis technology.Data from the assay component ATG_HNF4a_TRANS was analyzed into 1 assay endpoint. This assay endpoint, ATG_HNF4a_TRANS, was analyzed in the positive analysis fitting direction relative to DMSO as the negative control and baseline of activity. Using a type of inducible reporter, measures of mRNA for gain-of-signal activity can be used to understand the reporter gene at the transcription factor-level as they relate to the gene HNF4A. Furthermore, this assay endpoint can be referred to as a primary readout, because this assay has produced multiple assay endpoints where this one serves a reporter gene function. To generalize the intended target to other relatable targets, this assay endpoint is annotated to the nuclear receptor intended target family, where the subfamily is orphan.
# Human liver HepG2 cells are transiently transfected with multiple reporter transcription units (MRTUs) in 6-well plates using FuGene 6 reagent (Roche; 3 ml FuGene/1 mg DNA). The MRTU constructs are regulated by a cis-regulating element (promoter). […] A major difference between the CIS and TRANS system is that in CIS activities of endogenous TFs are measured, whereas the TRANS assay evaluates changes in activities of exogenous, chimeric NR-Gal4 proteins. […] At the end of 24 hour incubation, total RNA was isolated using TriZol reagent (Invitrogen). The isolated RNA is then reverse-transcribed using oligo(dT) primer and Mo-MLV reverse transcriptase (Invitrogen) with DNAse I (Ambion) treatment for 30 min. The one-tenth of the produced cDNA was amplified by PCR using Taq DNA polymerase (Invitrogen) and two reporter sequence-specific primers. The PCR products were fluorescently labeled by primer extension with 6-arboxyfluorescein (6-FAM) 5'-labeled reporter sequence-specific primer (2 min at 95 C, 20 s at 68 C and 10 min at 72 C) and these products were digested with 5U of HpaI (New England Biolabs) for 2h at 37 C. The fragments were purified using Qiaquick PCR columns (Qiagen), analyzed on an ABI 3130xL genetic analyzer (Applied Biosystems) with peak positions identified by using a set of X-rhodamine (ROX)-labeled MapMarker1000 molecular weight standards (BioVentures). The raw capillary electrophoresis data was processed using Attagraph software (Attagene).
# Hepatocyte nuclear factor 4-alpha (Homo sapiens), sequence (P41235 whole entry, looked up): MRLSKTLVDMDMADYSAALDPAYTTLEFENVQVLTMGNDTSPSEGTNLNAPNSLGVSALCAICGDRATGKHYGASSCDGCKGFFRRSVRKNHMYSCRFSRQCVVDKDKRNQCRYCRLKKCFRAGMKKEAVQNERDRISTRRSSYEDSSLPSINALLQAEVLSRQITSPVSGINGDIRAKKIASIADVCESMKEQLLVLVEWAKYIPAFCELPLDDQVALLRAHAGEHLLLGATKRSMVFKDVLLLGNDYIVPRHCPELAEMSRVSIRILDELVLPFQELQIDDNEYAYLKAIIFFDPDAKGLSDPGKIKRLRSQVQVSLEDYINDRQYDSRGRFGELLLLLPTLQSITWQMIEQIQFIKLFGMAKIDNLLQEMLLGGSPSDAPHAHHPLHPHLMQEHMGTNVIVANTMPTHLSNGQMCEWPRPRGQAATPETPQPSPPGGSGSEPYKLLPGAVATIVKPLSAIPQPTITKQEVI
row,Compound,outcome
1,Nc1ccc(Nc2ccccc2)cc1,inactive
2,CC(=O)OC[C@H]1O[C@@](COC(C)=O)(O[C@H]2O[C@H](COC(C)=O)[C@@H](OC(C)=O)[C@H](OC(C)=O)[C@H]2OC(C)=O)[C@@H](OC(C)=O)[C@@H]1OC(C)=O,inactive
3,CC(C)=CCCC(C)CCO (centres undefined),inactive
4,Cc1ccc(N)cc1O,inactive
5,Cn1c(=O)cc(Oc2ccc(F)cc2F)c2cnc(NCC(C)(C)O)nc21,inactive
6,CCCN(C1CCN(C(=O)C2CCNCC2)CC1)[C@@H]1CCc2ccc(OC)cc2C1,inactive
7,O=c1n(CC2CO2)c(=O)n(CC2CO2)c(=O)n1CC1CO1 (centres undefined),inactive
8,C1N2CN3CN1CN(C2)C3,inactive
9,CCCCC(CC)COC(=O)CCCCCCCCC(=O)OCC(CC)CCCC (centres undefined),inactive
10,COc1ccc(-n2nc(C(F)F)cc2-c2ccc(S(C)=O)cc2)cc1 (centres undefined),inactive
11,O=C(O)c1cc(N=Nc2ccc(S(=O)(=O)Nc3ccccn3)cc2)ccc1O,inactive
12,CC(C)=CCCC(C)=CC=O,inactive
13,CCc1cc(SCc2sc(-c3ccc(C(F)(F)F)cc3)nc2CN2CCN(c3ccc(OC)cc3)CC2)ccc1OCC(=O)O,inactive
14,O=C(O)c1cccc(N(Cc2cccnc2)c2ccc(OC(F)F)c(OC(F)F)c2)c1,inactive
15,O=C(O)CCN(C1(C(=O)NO)CCCC1)S(=O)(=O)c1ccc(Oc2ccc(F)cc2)cc1,inactive
16,O=C(OC[C@H]1O[C@@H](OC(=O)c2cc(O)c(O)c(OC(=O)c3cc(O)c(O)c(O)c3)c2)[C@H](OC(=O)c2cc(O)c(O)c(OC(=O)c3cc(O)c(O)c(O)c3)c2)[C@@H](OC(=O)c2cc(O)c(O)c(OC(=O)c3cc(O)c(O)c(O)c3)c2)[C@@H]1OC(=O)c1cc(O)c(O)c(OC(=O)c2cc(O)c(O)c(O)c2)c1)c1cc(O)c(O)c(OC(=O)c2cc(O)c(O)c(O)c2)c1,inactive
17,CNCc1ccc(NC(=O)c2c[nH]c3c2C(=O)CCC3)cc1,inactive
18,CC[C@H](C)C(=O)O[C@H]1C[C@@H](C)C=C2C=C[C@H](C)[C@H](CC[C@@H]3C[C@@H](O)CC(=O)O3)[C@H]21,inactive
19,COCCOCCOCCOC,inactive
20,COc1cccc(-c2ccc(/C=C\CN3CCCCCC3)cc2Cl)c1,inactive

row,Compound,outcome
1,Oc1ccc2c(c1)-c1ccccc1C2,inactive
2,C[C@](N)(Cc1ccc(O)c(O)c1)C(=O)O,inactive
3,CC1(C)C(=O)N(Br)C(=O)N1Br,inactive
4,CCCC(=O)OCC,inactive
5,CC(C)CCCCCCCOC(=O)CCCCC(=O)OCCCCCCCC(C)C,inactive
6,COC(=O)c1c(Cl)c(Cl)c(C(=O)OC)c(Cl)c1Cl,inactive
7,Cc1ccc(S(=O)(=O)O)cc1C,inactive
8,O=C1OC(=O)C2C3C=CC(C3)C12 (centres undefined),inactive
9,Cn1c(=O)c2c(ncn2C)n(C)c1=O,inactive
10,CC[C@H]1CC[C@H](NCc2cc3c(cc2OC)[C@H]2C[C@H]2C(=O)N3C)[C@H](c2ccccc2)N1,inactive
11,C=CC(=C)CCC=C(C)C,inactive
12,COC(=O)CC(=O)OC,inactive
13,CCCCC(CC)COC(=O)c1ccc(C(=O)OCC(CC)CCCC)cc1 (centres undefined),inactive
14,Cn1cnc([N+](=O)[O-])c1Sc1ncnc2nc[nH]c12,inactive
15,Fc1ccccc1[C@@H](F)COC1CCC(Nc2ncnc3[nH]ncc23)CC1 (some centres undefined),inactive
16,CCCCCCCCO,inactive
17,COCCOc1cc2cc(C(=O)NC3CCN(C(C)C)CC3)n(CC(=O)Nc3ccc(Cl)cn3)c2cn1,inactive
18,On1ccccc1=S,inactive
19,CC(C)CCO,inactive
